MCF10A rerep: A quantitative high throughput screen for small molecules that induce DNA re-replication in MCF 10a normal breast cells | Potency, µM (titrated, usually from 46.1 µM), usual class: activators | actives 2.9% (n = 350,000) | MCF 10A DNA re-replication, Hoechst nuclear intensity, 48 h | AID 624296, 2012; note: nearly all actives have a fitted effect of over 50% in size
HT1080 IDH1KD tx: qHTS for induction of synthetic lethality in tumor cells producing 2HG: qHTS for the HT-1080-IDH1KD cell line. HT-1080 IDH1 knockdown viability, ATP luminescence, 48 h. Potency, µM (highest dose often 46.1 µM), actives largely listed as cytotoxic. actives 2% (n = 360,000). AID 686971, 2013
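In this qHTS, HT-1080 cells depleted of IDH1 are exposed for 48 h at 37 °C to compound titrations. Toxicity is scored from CellTiter-Glo luminescence, with DMSO as full viability and medium alone as none.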
KB-V1 cytotox: qHTS assay for MDR1-selective chemotherapeutics: Primary screen using the drug-selected MDR subline cells KB-V1 | KB-V1 MDR cells viability, CellTiter-Glo, 72 h | Potency, µM (series often up to 46.1 µM), usual class: cytotoxic | actives 3.4% (n = 400,000); note: nearly all actives have a fitted effect of over 60% in size
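Following 72 h at 37 degrees C with compound, KB-V1 cell viability was read by CellTiter-Glo luminescence, medium being phenol-red-free DMEM plus 10% FBS; concentration-response parameters came from normalized, curve-fitted qHTS data.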
SW480 rereplic: A quantitative high throughput screen for small molecules that induce DNA re-replication in SW480 colon adenocarcinoma cells. Potency, µM (doses to about 46.1 µM), hits mostly activators. SW480 DNA re-replication, Hoechst DNA content imaging, 48 h. actives 1.8% (n = 340,000); note: nearly all actives have a fitted effect of over 55% in size
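250 cells/well; 23 nL cpd via pin tool; 48 hr, 37 C, 5% CO2; Hoechst 40 min; imager read of total nuclear intensity, ex 405/em 500-530 nm.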
KB-3-1 tox: qHTS assay for MDR1-selective chemotherapeutics: Primary screen using the parental adenocarcinoma cell KB-3-1. KB-3-1 viability, CellTiter-Glo ATP luminescence, 72 h. Potency, µM (doses to about 46.1 µM), actives largely listed as cytotoxic. actives 1.4% (n = 400,000); note: nearly all actives have a fitted effect of over 60% in size
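Using CellTiter-Glo luminescence, growth of non-resistant KB-3-1 adenocarcinoma cells is assessed 72 h after pin-tool compound addition at 37 °C. Normalized responses across the concentration series yield fitted curves.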
HT1080-NT tox: qHTS for induction of synthetic lethality in tumor cells producing 2HG: qHTS for the HT-1080-NT fibrosarcoma cell line; Potency, µM (titrated, usually from 46.1 µM), hits mostly cytotoxic; HT-1080-NT fibrosarcoma viability, CellTiter-Glo ATP luminescence, 48 h; actives 1.6% (n = 360,000); AID 686970, 2013;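 note: NT is the 2HG producing partner of a matched IDH1 knockdown line; nearly all actives have a fitted effect of over 55% in size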
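A 48-hour cytotoxicity screen used HT-1080-NT cells plated 2 hours before compound delivery. ATP-based CellTiter-Glo luminescence measured viability, normalized to DMSO and no-cell controls.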
Each line names hits and unclear results; the compound was inactive in the other large screens. The list is not random: actives were taken first. Their share in the collection is about 8%. Calls come from the whole dose curve; as a rule, active = well fitted curve in the direction sought with a large enough effect; inconclusive = small, poorly fitted or top-dose-only effect, or another doubt; inactive = no such curve, though single readings can be large; an effect the other way counts as inactive or inconclusive.

Cc1ccc(NC2=CC(=O)C(=O)c3ccccc32)cc1	MCF10A rerep inconclusive, HT1080 IDH1KD tx 6.3µM, KB-V1 cytotox 16µM, SW480 rereplic 5.8µM, KB-3-1 tox inconclusive, HT1080-NT tox 10µM
O=C1c2ccccc2C(=O)c2c1ncn2-c1ccccc1	MCF10A rerep inconclusive, KB-V1 cytotox 21µM, SW480 rereplic 16µM, KB-3-1 tox inconclusive, HT1080-NT tox inconclusive
CN(C)CCCN1c2ccccc2CCc2ccc(Cl)cc21	MCF10A rerep inconclusive, HT1080 IDH1KD tx 21µM, KB-V1 cytotox inconclusive, SW480 rereplic inconclusive, HT1080-NT tox inconclusive
c1cc2c(cc1CN1CCN(C3CCCCCC3)CC1)OCO2	none
O=C(Nc1ccccn1)C1CCCN(c2ncnc3c2nc2n3CCCCC2)C1 (stereo not given)	MCF10A rerep 23µM
COc1ccc(C2=[N+](C)CCn3cccc32)c(OC)c1	MCF10A rerep inconclusive, HT1080 IDH1KD tx inconclusive, SW480 rereplic 0.52µM, KB-3-1 tox inconclusive
CN(CCCN1c2ccccc2CCc2ccccc21)CC(=O)c1ccc(Cl)cc1	MCF10A rerep 33µM, SW480 rereplic inconclusive (no result: HT1080 IDH1KD tx, KB-V1 cytotox, KB-3-1 tox, HT1080-NT tox)
CCOc1ccc(C2CC(=O)c3c([nH]c(C(=O)OC)c3C)C2)cc1OC (stereo not given)	HT1080 IDH1KD tx inconclusive, KB-V1 cytotox inconclusive, HT1080-NT tox inconclusive
COc1ccc(C)cc1Nc1nc2c(S(=O)(=O)c3cc(C)ccc3C)nnn2c2ccsc12	none (no result: MCF10A rerep, HT1080 IDH1KD tx, SW480 rereplic, HT1080-NT tox)
COc1ccc(OCc2cccc(C(=O)O)c2)cc1	HT1080 IDH1KD tx inconclusive, KB-V1 cytotox 18µM, KB-3-1 tox inconclusive, HT1080-NT tox inconclusive
CCNC(=S)N/N=C1\CCCCc2ccccc21	KB-V1 cytotox 16.4µM
Cc1ccc(C(=O)COC(=O)c2cn3ccccc3n2)cc1	MCF10A rerep 0.581µM, KB-V1 cytotox inconclusive
Cc1nn(Cc2ccc(C(=O)Nc3nccs3)cc2)c(C)c1Cl	MCF10A rerep 5.8µM, KB-V1 cytotox 21µM, KB-3-1 tox 16µM
Cc1ccc(-c2csc3ncnc(N4CCc5ccccc5C4)c23)cc1	MCF10A rerep 18µM, KB-V1 cytotox inconclusive
Cc1cccc(C(=O)N2CCc3cc(-c4csc(NC(=O)CN5CCCC5)n4)ccc32)c1	MCF10A rerep 16.4µM, HT1080 IDH1KD tx 16.4µM, KB-V1 cytotox inconclusive, SW480 rereplic inconclusive, HT1080-NT tox 20.6µM
CC(C)Sc1nnc2c3ccccc3n(C)c2n1	none (no result: MCF10A rerep, KB-V1 cytotox, SW480 rereplic, KB-3-1 tox)
O=C(CCn1c(=O)oc2ccccc21)N1CCN(c2ccccc2F)CC1	KB-V1 cytotox 23.1µM
COc1cccc(N2CCN(C(=O)c3[nH]c(C)c(C(C)=O)c3C)CC2)c1	MCF10A rerep inconclusive, HT1080 IDH1KD tx 5.62µM, KB-V1 cytotox 5.62µM, SW480 rereplic 7.08µM, KB-3-1 tox 6.31µM, HT1080-NT tox 7.08µM
Cc1cccc(S(=O)(=O)c2c(N)n(/N=C/c3ccccc3)c3nc4ccccc4nc23)c1	none
COc1ccccc1CNc1nc(NCCOc2ccccc2)c2sccc2n1	HT1080 IDH1KD tx inconclusive, KB-V1 cytotox 20.6µM, KB-3-1 tox inconclusive, HT1080-NT tox inconclusive (no result: MCF10A rerep, SW480 rereplic)
CCOC(=O)C1CCN(Cc2ccc(OC)c(C)c2OC)CC1	KB-V1 cytotox inconclusive
COC(=O)Nc1cccn(Cc2c(Cl)cccc2Cl)c1=O	none
CCCc1cc(=O)oc2c3c(c4c(c12)OC(C)(C)C=C4)OC(C)C(C)C3O (stereo not given)	MCF10A rerep 10µM, HT1080 IDH1KD tx 3.7µM, KB-V1 cytotox inconclusive, KB-3-1 tox inconclusive, HT1080-NT tox 5.8µM
O=C(Nc1cccn(Cc2c(Cl)cccc2Cl)c1=O)c1c(Cl)cccc1Cl	KB-V1 cytotox 3.7µM, KB-3-1 tox 21µM
O=C(Nc1cccc(Cl)c1)c1ccc2nc(Cc3ccccc3)oc2c1	KB-V1 cytotox inconclusive, KB-3-1 tox 14.6µM (no result: MCF10A rerep, HT1080 IDH1KD tx, SW480 rereplic, HT1080-NT tox)
CCc1nnc(NC(=O)CSCc2cc(=O)n3nc(C)sc3n2)s1	none
COc1ccc(CCN2C(=O)CN(Cc3ccccc3)CC2=O)cc1OC	KB-V1 cytotox 6.51µM
COc1cc(CN2CCCC(CO)(Cc3cccc(Cl)c3)C2)cc2c1OCO2 (stereo not given)	HT1080 IDH1KD tx 16µM, HT1080-NT tox inconclusive
Cc1cccc(NC(=O)C2CCN(c3ncnc4c3nc3n4CCCCC3)CC2)n1	KB-V1 cytotox inconclusive
Cc1cc(S(=O)(=O)N2CCCCC2CCNC(=O)C(=O)NCC2CCCO2)ccc1F (stereo not given)	KB-V1 cytotox 2.6µM
COc1ccc2nc(SCC(=O)NCc3ccccc3)[nH]c2c1	SW480 rereplic inconclusive
CCOC(=O)c1sc(NC(=O)c2ccc(S(=O)(=O)N3CCOCC3)cc2)nc1-c1ccccc1	SW480 rereplic 18.4µM
CCOC(=O)c1sc(NC(=O)Nc2ccc(F)cc2)nc1C	KB-V1 cytotox inconclusive, KB-3-1 tox inconclusive
COc1cc(OC)c(-c2oc3ccccc3c(=O)c2O)c(OC)c1	MCF10A rerep inconclusive, HT1080 IDH1KD tx inconclusive, KB-V1 cytotox inconclusive, SW480 rereplic 16.4µM, KB-3-1 tox 8.2µM, HT1080-NT tox inconclusive
Cc1ccccc1Cc1c(C)nc2c(C(=O)NCc3ccc4c(c3)OCO4)cnn2c1C	KB-V1 cytotox 18µM
Cc1cc(C)cc(NC(=O)C(OC(=O)c2ccc(NC(=O)CC#N)cc2)c2ccccc2)c1 (stereo not given)	none
Cc1nn(C)c2c1c(C(F)(F)F)cc(=O)n2CC(=O)NCCC(C)C	none (no result: MCF10A rerep, HT1080 IDH1KD tx, SW480 rereplic, HT1080-NT tox)
FC(F)(F)c1nnc(-c2ccccc2)nc1N1CCCC1	none
CCCCCCSc1cccc(-c2nc3ccccn3c2NCc2ccccc2)c1	MCF10A rerep 21µM, KB-V1 cytotox inconclusive, SW480 rereplic inconclusive, KB-3-1 tox inconclusive
O[C@H]1C[C@H](c2ccccc2)N(Cc2cccs2)C[C@@H]1n1cc(C2CC2)nn1	none (no result: MCF10A rerep, SW480 rereplic)
Cc1ccccc1[C@@]1(C)ON(c2ccccc2C(F)(F)F)C1=O	MCF10A rerep inconclusive, KB-3-1 tox inconclusive
O=C(c1ccc2c(c1)OCO2)c1cn(Cc2ccc(F)cc2)c2ccccc2c1=O	none (no result: MCF10A rerep, HT1080 IDH1KD tx, SW480 rereplic, HT1080-NT tox)
Cc1cc(C(=O)COc2ccccc2[N+](=O)[O-])c(C)n1C1CC1	KB-V1 cytotox inconclusive

Screening data (PubChem BioAssay)
